Assay outcomes (PubChem BioAssay)
HCV inhibitor: qHTS Assay for Inhibitors of Hepatitis C Virus (HCV) | Huh7.5.1 HCVcc-Cre infection, luciferase reporter, 44 h | Potency, µM (series often up to 41.8 µM), for the others: at the top dose activity change, negative = inhibition, usual class: inhibitors | 340,000 compounds, 3.4% hits | AID 651820, 2012; active means well fitted inhibition curve with a large enough effect; inconclusive means small, poorly fitted or top-dose-only effect, or another doubt; inactive means no such curve, though single readings can be large or run the other way; further: potency means the concentration at half of the fitted maximal effect; on the % scale 0 is the no-effect control and ±100 the full control effect
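Reporter virus HCVcc-Cre (~0.5 moi) infects cells exposed to compound; seeding density 1,000 cells/well with 4 h settling beforehand. Luminescence, 15 sec read, taken 44 h post-infection following a 15 min RT substrate incubation.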
CHX counter: Cycloheximide Counterscreen for Small Molecule Inhibitors of Shiga Toxin. cell reporter, cycloheximide protein synthesis inhibition counterscreen. max response, %. 300,000 compounds, 12% hits. AID 2314, 2010; in the data active means max response mostly above about 13%, no sharp cut-off; inactive means mostly below about 14%; further: read at 38.3 µM for the half of the compounds with a filed dose; 0% is about no effect
Shiga toxin inh: A qHTS for Small Molecule Inhibitors of Shiga Toxin | Vero cells, Shiga toxin protein synthesis inhibition reporter | inhibition, % at 38.7 µM | 290,000 compounds, 9.2% hits | AID 2315, 2010; in the data active means inhibition mostly above about 28%, no sharp cut-off; inactive means mostly below about 43%; further: 0% is about no effect
FMDV antiviral: High Throughput Screening for Foot and Mouth Disease Virus Antivirals | FMDV antiviral cell-based qHTS | 410,000 compounds, 1.2% hits | AID 1159524, 2015 | Potency, µM (titrated, usually from 57.9 µM), for the others: at the top dose activity change, negative = inhibition, actives largely listed as inhibitors; calls by dose curve; tested in HEK293T cells; further: read-out not given here; potency means the concentration at half of the fitted maximal effect; on the % scale 0 is the no-effect control and ±100 the full control effect; nearly all actives have a fitted effect of over 45% in size
MARV entry inh: qHTS for inhibitors of binding or entry into cells for Marburg Virus; Marburg virus pseudotyped entry inhibition, cell reporter; Potency, µM (doses to about 37.8 µM), for the others: at the top dose activity change, negative = inhibition, hits mostly inhibitors; 300,000 compounds, 1.8% hits; calls by dose curve; tested in HEK293 cells; further: potency means the concentration at half of the fitted maximal effect; on the % scale 0 is the no-effect control and ±100 the full control effect
Lassa entry inh: qHTS for Inhibitors of binding or entry into cells for Lassa Virus. Lassa virus pseudotype entry inhibition, cell reporter. Potency, µM (top dose mostly 37.9 µM), for inactives: at the highest dose activity change, negative = inhibition, actives largely listed as inhibitors. 300,000 compounds, 1.2% hits. AID 540256, 2011; calls by dose curve; tested in HEK293 cells; further: potency means the concentration at half of the fitted maximal effect; on the % scale 0 is the no-effect control and ±100 the full control effect; nearly all actives have a fitted effect of over 50% in size
* hit, by the source's call; ? = inconclusive; . = no result given; [ ] = another dose, or the depositor's remark. Sampled rows, rich in hits. Any-hit rate of the full collection: about 13%.

SMILES | HCV inhibitor | CHX counter | Shiga toxin inh | FMDV antiviral | MARV entry inh | Lassa entry inh
O=C(NCCCO)c1cc2c(cn1)[nH]c1ccccc12 | -5% | 27* | 43 | 37% | . | .
CCC(C)NC(=O)C1CCN(C(=O)c2cc3sccc3n2Cc2ccc(Cl)cc2)CC1 (stereo not drawn) | . | . | . | 14µM* | ? | .
COC(=O)c1cc(NC(=O)C2COc3ccccc3O2)ccc1Cl (stereo not drawn) | -4% | 21* | 53* | 2% | ? | -13%
COc1ccc([C@@H]2[C@@H]3C(=O)N(C(C)(C)C)C(=O)[C@@H]3[C@]3(CC(C)C)C(=O)N(c4cccc(F)c4)C(=O)N23)cc1 | 8% | . | . | -6% | . | .
CN(C(=O)CSc1nnc(-c2cccs2)n1C1CC1)C1CCS(=O)(=O)C1 (stereo not drawn) | 1% | . | . | 3% | 30% | 0%[46.1 µM]
CC(=O)c1c(C)[nH]c(C(=O)OCC(=O)Nc2ccc(Cl)c(S(=O)(=O)N(C)C)c2)c1C | 4µM* | 3 | 14 | 28µM* | . | .
CN(C(N)=S)c1ccccc1 | ? | -3 | -22 | 0% | 16% | 18%
Cn1c(-c2ccc(F)cc2)cnc1NCc1ccc(F)cc1F | 5% | 13 | 23* | 21% | . | .
Cc1ccccc1OCC(O)CN1C(=O)c2ccccc2C1=O (stereo not drawn) | 11% | 37* | 39* | 67% | . | .
COc1cccc(CNC(=O)c2cc(S(=O)(=O)N3CCOCC3)ccc2N2CCCC2)c1 | 4% | . | . | -13% | . | .
N/C(=N\OC(=O)CN1C(=O)c2ccccc2C1=O)c1ccc(Cl)cc1 | 6% | 1 | 11 | 63% | . | .
Cc1ccc(OC(C)C(=O)N2CCCc3ccccc32)cc1 (stereo not drawn) | -1% | -4 | -4 | 5% | -4% | 3%
COc1ccc(-c2ccc(CCC(=O)O)n2-c2ccccc2C(F)(F)F)cc1 | . | . | . | 0% | -6%[46.1 µM] | -22%[46.1 µM]
O=C(CSc1nc2ccccc2o1)c1cc2ccccc2oc1=O | -6% | 25* | 89* | -4% | ? | 4%
O=C(CCN1CCN(C/C=C/c2ccccc2)CC1)Nc1ccccc1 | ? | 1 | -44 | -16% | 1% | 3%
Cc1ccc(-c2[nH]ncc2/C=N/n2c(C)nc3ccccc3c2=O)cc1 | -6% | 5 | 16 | -7% | 0%[14.2 µM] | -12%
Cc1ccc2nc(N(CCCN(C)C)C(=O)c3ccc4ncsc4c3)sc2c1 | ? | 41* | 89* | -14% | ? | ?
C=CC[C@H](CC(=O)N(CCO)Cc1ccccc1)C(=O)NC[C@H](OC(=O)[C@@H](CC=C)CC(=O)OC(C)(C)C)c1ccccc1 | ? | . | . | -7% | . | .
CC(=O)N(/N=C1/C(=O)Nc2ccccc21)c1ccccc1 | -5% | 28* | 44* | 15% | 20%[46.1 µM] | 18%[46.1 µM]
COc1ccc(S(=O)(=O)N2CCOC2CNC(=O)C(=O)NCCc2ccc(OC)c(OC)c2)cc1C (stereo not drawn) | 11µM* | -1 | -9 | ? | ? | ?
O=C1C(C=NCCCn2ccnc2)=C(O)c2ccccc21 | 19% | . | . | 40% | ? | 12%
COC(=O)c1c(Oc2ccc(C(C)=O)cc2)nnc(-c2ccccc2)c1-c1ccccc1 | . | . | . | ? | 6.3µM* | ?
O=C(CNC(=O)c1cccs1)OCc1ccc(Br)cc1 | 5% | -1 | 15 | 3% | 19%[46.1 µM] | 13%[46.1 µM]
C=CCN=C1NN=C(c2cc(C)n(CCOC)c2C)CS1 | -4% | 31 | 21 | 4.5µM* | ? | ?
Cc1cc(C)c(C#N)c(SCC(=O)C2CC2)n1 | 2% | 24* | 43* | 25% | . | .
SMILES | HCV inhibitor | CHX counter | Shiga toxin inh | FMDV antiviral | MARV entry inh | Lassa entry inh
O=C(Nc1cccc(C(=O)N2CCN(Cc3ccccc3)CC2)c1)c1ccccc1 | -7% | 1 | 33 | ? | -10% | -16%
Cc1nc2ccccc2n1CCOc1ccc(F)cc1 | ? | -1 | -10 | -20% | . | .
COc1ccc(NS(=O)(=O)c2cccc(C(=O)N3CCN(S(=O)(=O)c4ccccc4)CC3)c2)cc1 | 10µM* | . | . | ? | . | .
CCCCNC(=O)Cn1nnc(-c2ccccc2)c1COc1ccc(C(C)=O)cc1 | . | . | . | 0% | . | .
COc1ccc(C(=O)NC(=S)Nc2ccc3[nH]c(=O)[nH]c3c2)c(OC)c1 | 11% | 21* | 35 | 13% | . | .
COc1cc(C=O)ccc1OCCCOc1ccc([N+](=O)[O-])cc1 | ? | -2 | 10 | ? | 7% | ?
COc1ccc(N2C(=NC(=O)c3ccc(Br)cc3)SC3CS(=O)(=O)CC32)cc1 (stereo not drawn) | 12% | . | . | -12% | . | .
Cc1ccccc1Cn1ccc(-c2ccc3c(c2)OCO3)n1 | -26% | 60* | 74* | 12% | 7% | ?
CCc1cccc(C)c1NC(=S)N1CCCC1C(=O)O (stereo not drawn) | 0% | -3 | -9 | -16% | 17% | 3%
CCOc1ccc(-c2nnc(NC(=O)CCCOc3cccc(C)c3)o2)cc1 | ? | 26* | 70* | 37% | ? | ?
O=C(c1cc(COc2ccc3ncccc3c2)on1)N1CCCCCC1 | ? | 18 | 49* | -6% | ? | -23%[46.1 µM]
C(=C\c1cc(/C=C/c2ccccc2)ncn1)/c1ccccc1 | 6% | 71* | 82* | 10% | 7% | 4%
O=C(c1ccccc1)c1ccc(Cn2cc(CCCO)nn2)cc1 | 10µM* | 8 | 17 | -15% | . | .
Cc1ccc(N2C(=O)c3ccccc3C2Nc2ccc(S(=O)(=O)N3CCCCC3)cc2)nc1 (stereo not drawn) | ? | -6 | -12 | 28% | -2% | .
COc1ccc(C(=O)NC(=S)Nc2ccc(S(N)(=O)=O)cc2)cc1 | 12% | 18* | 35 | 26% | ? | 2%
Cc1ccccc1-c1ccc(C(=O)Nc2cccc(F)c2)o1 | -27%[8.37 µM] | 47* | 50* | 40% | 22% | 1%
Cc1cccc(OCCCn2c(=O)oc3ccccc32)c1 | 4% | 22* | 50* | 30% | 28%[46.1 µM] | 24%[46.1 µM]
CCNc1ncc2nc(-c3ccccc3)c(=O)n(C)c2n1 | . | . | . | 31% | . | .
N#Cc1ccc(OCc2nnc(SCC(=O)N3CCCc4ccccc43)n2-c2ccccc2)cc1 | -8% | 0 | -12 | -29% | 18µM* | 26µM*
C=CCn1cc(CN2CCC(C(=O)Nc3cccc(-c4cccc(Cl)c4)c3)CC2)c(C)n1 | 5µM* | -13 | -9 | ? | . | .
Cc1cccc(OCCn2c(=O)oc3ccc(C)cc32)c1 | 8% | 42* | 79* | 30% | -13%[46.1 µM] | -9%[46.1 µM]
COc1ccc(C(=O)c2ccccc2)cc1Br | -18% | 15 | 1 | 19% | -1% | -3%
CC(Sc1ccccn1)C(=O)Nc1ccc2c(c1)OCCO2 (stereo not drawn) | 20% | . | . | 25% | -2% | -3%
O=C(Nc1ccnn1C1CCN(Cc2ccc(C#CCCO)cc2)CC1)c1cccc(F)c1 | -13% | -3 | -15 | -17% | 0%[46.1 µM] | -6%[46.1 µM]
Cc1cc(Br)ccc1OCCCCN1CCCCC1 | 10µM* | 8 | -14 | -16% | ? | -8%
